Each structure is given as a SMILES string. The whole screen tested about 16,000 compounds, of which about 5,100 (32%) were called active. Roughly 25% stayed inconclusive and do not appear here. The list shows a part of the results. Unmarked numbers belong to inactive results. The call rests on the fitted dose curve; in most records, active means well fitted curve in the direction sought with a large enough effect; inconclusive means small, poorly fitted or top-dose-only effect, or effect the other way; inactive means no such curve, though single readings can be large or run the other way.
On the % scale 0 is the no-effect control and ±100 the full control effect.

Sequence of Cytochrome P450 3A4 (Homo sapiens) (P08684 whole entry, looked up): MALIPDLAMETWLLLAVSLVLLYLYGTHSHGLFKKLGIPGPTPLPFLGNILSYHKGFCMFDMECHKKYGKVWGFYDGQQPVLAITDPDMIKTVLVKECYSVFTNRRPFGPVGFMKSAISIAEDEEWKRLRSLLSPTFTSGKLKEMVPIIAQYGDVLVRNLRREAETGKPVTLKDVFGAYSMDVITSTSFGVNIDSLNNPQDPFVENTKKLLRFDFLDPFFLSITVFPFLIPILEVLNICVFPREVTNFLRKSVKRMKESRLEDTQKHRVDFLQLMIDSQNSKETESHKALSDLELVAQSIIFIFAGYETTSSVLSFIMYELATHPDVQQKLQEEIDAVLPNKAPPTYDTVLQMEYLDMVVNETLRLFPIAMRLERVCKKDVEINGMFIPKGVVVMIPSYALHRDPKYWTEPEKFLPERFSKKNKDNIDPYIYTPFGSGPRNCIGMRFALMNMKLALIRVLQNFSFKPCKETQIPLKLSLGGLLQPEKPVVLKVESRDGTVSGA

This assay has as its target Cytochrome P450 3A4 (Homo sapiens) (UniProt P08684). Kind of assay: Cytochrome panel assay with activity outcomes. The note with it: recombinant CYP, pro-luciferin dealkylation, luminescence, p450-cyp3a4; series mostly up to 57.1 µM.
As for `CC(C(=O)Nc1ccccc1Sc1ccccc1)N(c1ccccc1)S(C)(=O)=O` (centres undefined), the AC50 was 5.01 µM (active).
Still for that read-out and setting: the entry for `CCOC(=O)N1CCN(C(=O)C(C)SCc2ccccc2)CC1` (centres undefined) is “inactive”; for `CCC(CC)C(=O)Nc1c2cnn(-c3ccccc3)c2nc(=O)n1-c1ccccc1` it is “inactive”; for `O=C(N/N=C\c1ccc(-c2ccccc2[N+](=O)[O-])o1)C1COc2cc3ccccc3cc2O1` (centres undefined) it is 17.8 µM (active).
As for `COc1ccc2nc(N3CCCC(C(=O)NCCCN4CCN(C)CC4)C3)sc2c1` (centres undefined), the AC50 result is “inactive”.
As to `CCc1cccc(CC)c1NC(=O)CN(CC(=O)O)CC(=O)O`, the activity, negative = inhibition is -4.16% [at 25.6 µM].
In the case of `CCOc1cc(/C=C2\CCC/C(=C\c3cc(Cl)c(O)c(OCC)c3)C2=O)cc(Cl)c1O`, the activity, negative = inhibition is -14.8% [at 2.29 µM].
Consider `CCOC(=O)C1=C(c2ccccc2)OC(N)=C(C#N)C1c1ccc(Cl)s1` (centres undefined), for which the AC50 result was “inactive”.
Still for that read-out and setting: in the case of `O=C(O)CCCCCNC(=O)c1ccncc1` it was “inactive”.
Same read-out and setting: in the case of `CCN(CC)c1ncnc2c1sc1nc(C)cc(C)c12` it was 12.6 µM (active).
Consider `Cc1ccc(S(=O)(=O)NC(=O)Nc2ncn[nH]2)cc1`, for which the activity, negative = inhibition is -2.15% [at 11.4 µM].
As for `C[C@@H](C(=O)Nc1ccc2ccccc2c1)[C@@H]1C[C@@]1(C)[C@@H](NC(=O)c1cnccn1)c1ccccc1`, the half-maximal activity concentration (AC50) is 1 µM (active).
For `CC1=C(C(=O)O)N2C(=O)C(NC(=O)c3ccn(C)n3)C2SC1` (centres undefined), the AC50 entry was “inactive”.
For `N#C[C@@H](N=Nc1ccccc1C(=O)O)C(N)=O`, the activity, negative = inhibition was -6.32% [at 11.4 µM].
Regarding `CCCCOC(=O)CSCC(=O)Nc1cc(C)on1`, the activity, negative = inhibition is -0.1% [at 11.4 µM].
On to `NC(=O)/C(=N\O)c1ccccc1`, for which the AC50 result is “inactive”.
Still for that read-out and setting: the figure for `O=c1c(-c2ccc(F)cc2)nc2cnc(N3CCNCC3)nc2n1C1CC1` is 15.8 µM (active).
Regarding `Nc1ccc(S(=O)(=O)NCc2nccs2)cc1`, the activity, negative = inhibition is -10.4% [at 11.4 µM].
As to `O=C(CSc1cccc2cccnc12)OCC(=O)c1ccccc1`, the activity, negative = inhibition was 10.1% [at 2.29 µM].
Consider `O=[N+]([O-])c1ccc(Cl)c(/C=N/N2CCN(Cc3ccccc3Cl)CC2)c1`, for which the AC50 entry is “inactive”.
The same measure, in the same setting: in the case of `CCN1CCCC1CNC(=O)CCNC(=O)c1cc(OC)c(OC)c(OC)c1` (centres undefined) it was “inactive”; in that of `CC(Sc1nnc(C(C)N(C)C)n1-c1ccc(Cl)cc1)C(=O)Nc1ccc2c(c1)OCO2` (centres undefined), 0.891 µM (active).
For the compound `Cc1ccc(-c2nn(-c3ccccc3)cc2/C=N/NS(=O)(=O)c2ccccc2)cc1`, the activity, negative = inhibition is -20.9% [at 2.29 µM].
For the compound `CCOc1ccc(NC(=O)C(=O)NCC2CCCN2CC)cc1` (centres undefined), the AC50 entry was “inactive”.
On the same count and under the same terms, in the case of `C[C@]12CC3CC(N)(C1)C[C@@](C)(C3)C2` it was “inactive”; in that of `O=C(Cn1cnc2c(oc3ccccc32)c1=O)NCc1ccco1`, “inactive”.
The same measure, in the same setting: the entry for `CCOc1ncnc2c1oc1nc(CC(C)C)c3c(c12)CC(C)(C)OC3` is “inactive”.
As to `CCCc1ncc(C[n+]2ccccc2C)c(N)n1`, the activity, negative = inhibition was -0.453% [at 25.6 µM].
As for `O=C(NCC(c1cccs1)N1CCOCC1)c1ccco1` (centres undefined), the AC50 result is “inactive”.
With `CCOC(=O)c1sc2nc3c(cc2c1N)COC(C)(CC)C3` (centres undefined), the activity, negative = inhibition was 1.93% [at 11.4 µM].
For `CC(C)(Oc1ccc(-c2cccc3ccccc23)cc1)C(=O)O`, the activity, negative = inhibition is -6.61% [at 11.4 µM].
For the compound `O=C(CCS(=O)(=O)c1cccc2nsnc12)NC1CCCCC1`, the AC50 is 5.01 µM (active).
With `COc1cccc(-c2noc(-c3cccnc3)n2)c1`, the half-maximal activity concentration (AC50) was 5.01 µM (active).
On the same count and under the same terms, the figure for `C=CC[C@@H]1C=C[C@H](O/N=C(\C)CCN2CCc3nc(-c4ccccc4)c(-c4ccccc4)cc3C2)[C@H](CO)O1` is 3.98 µM (active).
Still for that read-out and setting: in the case of `COc1ccccc1C(c1nnnn1C(C)(C)C)N1CCN(Cc2ccncc2)CC1` (centres undefined) it was 3.16 µM (active); in that of `N#CCCn1c(=O)c(CCc2ccccc2)nc2cnc(Oc3cccc(Cl)c3)nc21`, 0.794 µM (active).
Same read-out and setting: in the case of `COc1ccccc1C(=O)Nc1cc2c(ccc3ccccc32)oc1=O` it was “inactive”.
Turning to `COc1cc(CNC(C)(C)CO)ccc1OCC(=O)Nc1ccc(Br)cc1`, the activity, negative = inhibition was 0.897% [at 2.29 µM].
Still for that read-out and setting: the figure for `CC1=NN(c2ccc(F)cc2)C(=O)C1C(c1cccc(O)c1)c1c(C)[nH]n(-c2ccc(F)cc2)c1=O` (centres undefined) is 2.16% [at 2.29 µM].
For the compound `NNC(=O)CCc1ccc2ccc3ccccc3c2c1`, the AC50 was 0.398 µM (active).
Still for that read-out and setting: in the case of `COc1ccc(C(=O)N2CCCCC2)cc1S(=O)(=O)Nc1ccccc1` it was 12.6 µM (active).
As for `CC(=O)Nc1ccc2c(c1)/C(=C/c1ccc([N+](C)(C)C)cc1)c1ccccc1-2`, the activity, negative = inhibition was -11.9% [at 11.4 µM].
Regarding `N#Cc1cccc(C(c2nnnn2C2CCCC2)N2CCCCCC2)c1` (centres undefined), the AC50 was 5.01 µM (active).
On to `Cc1cc(NCc2ccccn2)ccc1Br`, for which the AC50 was 12.6 µM (active).
The same measure, in the same setting: in the case of `O=C(O)C1=CCCNC1` it was “inactive”.
Turning to `CCCCC#Cc1ccccc1CC(=O)Nc1ccccc1`, the concentration at half-maximal activity (AC50) was 1 µM (active).
As for `O=C(CSc1ncnc2nc[nH]c12)c1ccccc1`, the activity, negative = inhibition was -16.5% [at 11.4 µM].
Turning to `CC1(C)N=C(N)N=C(N)N1CCCCc1ccccc1`, the activity, negative = inhibition is -18.8% [at 11.4 µM].
Turning to `Cc1ccc(S(=O)(=O)N[C@H]2COC(=O)C/C=C\[C@@H](C)[C@H](NS(=O)(=O)c3ccc(C)cc3)COC(=O)C/C=C\[C@H]2C)cc1`, the concentration at half-maximal activity (AC50) was 3.16 µM (active).
Same read-out and setting: in the case of `C=CCn1c(=O)c2c(nc(Br)n2Cc2ccccc2Cl)n(C)c1=O` it was 0.794 µM (active).
Take `CC(C)(C)NC(=O)CSC(=Nc1ccc(F)cc1)NC#N`: the activity, negative = inhibition was -11.3% [at 2.29 µM].
Consider `O=C(O)c1cccnc1SCC(=O)N1CCCCCC1`, for which the AC50 result was “inactive”.
Still for that read-out and setting: in the case of `Cc1ccccc1-c1nccc(NCc2cccs2)n1` it was 2 µM (active).
On the same count and under the same terms, the figure for `COc1ccc(Cn2c(SCc3ccccc3C)nc3cc(OC)c(OC)cc3c2=N)cc1` is 8.91 µM (active).
In the case of `Cc1scc2c1N(C(=O)CN1CCN(C)CC1)c1ccccc1NC2=O`, the AC50 result is “inactive”.
Take `CCCOc1ccc(-c2nc(N)n[nH]2)cc1`: the activity, negative = inhibition is 8.08% [at 11.4 µM].
On to `CCn1c(=O)[nH]c2ccccc2c1=O`, for which the activity, negative = inhibition was 5.24% [at 2.29 µM].
As to `O[C@@H](COc1cccc2ccccc12)CN1CCOCC1`, the activity, negative = inhibition is -6.73% [at 11.4 µM].
The same measure, in the same setting: the figure for `CCN1C(=O)[C@H]2[C@H]3[C@H](O)[C@H](O)C/C(=N/O[C@@H]4O[C@H](COC(C)=O)[C@@H](OC(C)=O)[C@H](OC(C)=O)[C@H]4OC(C)=O)[C@@H]3CC[C@@H]2C1=O` is -5.68% [at 11.4 µM].
For `O=C(CN1CCCCC1)Nc1cccc([N+](=O)[O-])c1`, the AC50 entry is “inactive”.
Still for that read-out and setting: in the case of `CCNc1ncc2nc(C)c(=O)n(C[C@H]3CCCO3)c2n1` it was “inactive”; in that of `CCC(=O)c1ccc(OCc2ccc(C(=O)OC)cc2)c(OC)c1`, 4.47 µM (active).
For the compound `C[C@@H]1CCC[C@H](C)N1`, the activity, negative = inhibition was -0.959% [at 25.6 µM].
Consider `CCC(=O)N[C@@H]1CCc2cccc(OC)c2C1`, for which the AC50 result is “inactive”.
The same measure, in the same setting: in the case of `COc1ccc(Oc2ncc3nc(C)c(=O)n(C)c3n2)cc1` it was 25.1 µM (active).
For `COC(=O)CCC(=O)Nc1cccc2ccccc12`, the AC50 result was “inactive”.
The same measure, in the same setting: the entry for `Cc1onc(-c2ccccc2Cl)c1C(=O)NCC(=O)O` is “inactive”.
Same read-out and setting: the figure for `COc1cccc(Cn2c(=O)cnc3cnc(Nc4cccc(OC)c4)nc32)c1` is 2 µM (active); for `CCOc1ccc2ccccc2c1C(=O)N[C@@H]1C(=O)N2[C@@H]1SC(C)(C)[C@@H]2C(=O)O` it is “inactive”.
As for `COc1ccccc1OC[C@H](O)COC(N)=O`, the AC50 entry was “inactive”.
The same measure, in the same setting: in the case of `CCNc1ncc2nc(CCc3ccccc3)c(=O)n(-c3ccccc3)c2n1` it was 5.01 µM (active); in that of `N#Cc1c(-c2ccccc2)nc(-c2ccccc2)[nH]c1=O`, “inactive”; in that of `CCn1c(CNC(=O)COc2ccc(C(C)C)cc2)nnc1SCC(=O)Nc1cc(F)ccc1C`, 10 µM (active).
For the compound `COc1ccc2nccc(C(=O)O)c2c1`, the activity, negative = inhibition is -4.23% [at 25.6 µM].
The same measure, in the same setting: the figure for `Cn1c(=O)n2n(c1=O)[C@H]1[C@H](O)[C@H]3O[C@@H]3/C(=N/OCc3ccccc3)[C@@H]1CC2` is -26.2% [at 11.4 µM].
As to `COC(=O)[C@H](CCSC)NC(=O)C/C=C\[C@@H](C)CO`, the activity, negative = inhibition is -19.4% [at 11.4 µM].
On to `CN1CCCCC1=NCCCn1cnc2c1c(=O)n(C)c(=O)n2C`, for which the AC50 entry is “inactive”.
Consider `Cc1ccc(N(C(C)C(=O)Nc2cc(Cl)ccc2Oc2ccccc2)S(C)(=O)=O)cc1` (centres undefined), for which the AC50 was 4.47 µM (active).
Same read-out and setting: in the case of `Cc1cccc(C(=O)NN(C)c2nc(-c3ccccc3)nnc2C(F)(F)F)c1` it was “inactive”.
Same read-out and setting: the figure for `C=CCc1cccc2cc(C(=O)N(CC)CC)c(=O)oc12` is 11.2 µM (active); for `CC(=O)N1c2c(cc(Br)cc2S(=O)(=O)NCC2COc3ccccc3O2)CC1C` (centres undefined) it is 7.94 µM (active); for `COc1cc(/C=N\NC(=O)C2C(=O)NCC2c2ccccc2)cc(OC)c1O` (centres undefined) it is “inactive”.
Consider `Cc1ccc2nc(N/N=C/c3ccccc3C#N)nc(-c3ccccc3)c2c1`, for which the concentration at half-maximal activity (AC50) is 7.94 µM (active).
Regarding `Nc1nc(NCCc2ccc(O)cc2)nc2nc(-c3ccco3)nn12`, the AC50 was 15.8 µM (active).
The same measure, in the same setting: in the case of `CCCCNC(=O)CCC(=O)Nc1ccc2nc(N3CCOCC3)cc(C)c2c1` it was 5.01 µM (active); in that of `CNc1ncnc2ccc(-c3ccccc3OC)cc12`, 20 µM (active).
For `CCC1CC(CSc2ncn[nH]2)OC1=O` (centres undefined), the AC50 entry is “inactive”.
On the same count and under the same terms, the entry for `Cc1ncc([N+](=O)[O-])n1CCO` is “inactive”.
Same read-out and setting: the entry for `CC(C)(C)NC[C@H](O)COc1cccc2c1CCCC2=O` is “inactive”; for `Cn1c(=O)c2[nH]c(CCCCc3nc4c([nH]3)c(=O)n(C)c(=S)n4C)nc2n(C)c1=S` it is 1.26 µM (active); for `Cc1ccccc1NC1=NC(=S)N(c2ccccc2)C12CCOC(C)(C)C2` (centres undefined) it is 10 µM (active).
Turning to `COc1cc(C2C(C#N)=C(N)OC3=C2C(=O)CCC3)c([N+](=O)[O-])cc1OC` (centres undefined), the half-maximal activity concentration (AC50) is 11.2 µM (active).
As for `N=c1n(CCN2CCOCC2)c2ccccc2n1CC(=O)c1ccc(Cl)c(Cl)c1`, the activity, negative = inhibition was 11.5% [at 2.29 µM].
`N#Cc1c(Cl)cccc1-n1ccnc1`: the concentration at half-maximal activity (AC50) was 1 µM (active).

The record behind these values is PubChem BioAssay AID1851 (National Center for Advancing Translational Sciences (NCATS), 2009).
